Measurements reported in PubChem BioAssay AID602304 (NMMLSC, 2012).
Measured potencies and affinities stand elsewhere.

Experiment: vacuolar alkalinization by V-ATPase blockade – S. cerevisiae, BCECF dye, powder set 1, dose response (AID 602304)
Conditions: BCECF fluorescence; series mostly up to 100 µM; response, vacuolar pH increase: at the top concentration; call rule not given here

response, vacuolar pH increase, inactive:
CS(=O)(=O)c1ccc2nc(N3CCN(C(=O)c4ccc([N+](=O)[O-])o4)CC3)sc2c1 -0.33%
O=C(c1ccc(Br)s1)N1CCN(c2nc3ccc(F)cc3s2)CC1 14.7%
O=C(c1cnccn1)N1CCN(c2nc3ccc(F)cc3s2)CC1 4.95%
Cc1cc(C(=O)N2CCN(c3nc4ccc(F)cc4s3)CC2)on1 20.2%
Cc1cc(C(=O)N2CCN(c3nc4ccc(F)cc4s3)CC2)nn1C 0.97%
Cc1cc(C(=O)N2CCN(c3nc4ccc(F)cc4s3)CC2)no1 3.47%
O=C(C1CCCCC1)N1CCN(c2nc3ccc(F)cc3s2)CC1 -0.47%
O=C(Nc1ccccc1N1CCOCC1)c1ccc([N+](=O)[O-])o1 8.93%
O=C(c1ccc(Cl)s1)N1CCN(c2nc3ccc(F)cc3s2)CC1 12.2%
O=C(c1ccno1)N1CCN(c2nc3ccc(F)cc3s2)CC1 -0.47%
Cc1cc(C(=O)N2CCN(c3nc4ccc(F)cc4s3)CC2)n(C)n1 12.2%
O=C(C1CC1)N1CCN(c2nc3ccc(F)cc3s2)CC1 -0.84%
O=C(c1cccs1)N1CCN(c2nc3ccc(F)cc3s2)CC1 8.03%
O=C(c1nc2ccccc2s1)N1CCN(c2nc3ccc(F)cc3s2)CC1 -0.84%
CS(=O)(=O)c1cccc2sc(N3CCN(C(=O)c4ccc([N+](=O)[O-])o4)CC3)nc12 1.7%
O=C(c1ccc([N+](=O)[O-])o1)N1CCN(c2nccs2)CC1 28.2%
CC(C)(C)C(=O)N1CCN(c2nc3ccc(F)cc3s2)CC1 1.95%
O=C(c1ccc([N+](=O)[O-])o1)N1CCN(c2ccccn2)CC1 12.2%
O=C(c1ccco1)N1CCN(c2nc3ccc(F)cc3s2)CC1 4.99%
